Assay outcomes deposited in PubChem BioAssay by National Center for Advancing Translational Sciences (NCATS).
Marburg entry inh: qHTS for inhibitors of binding or entry into cells for Marburg Virus; Marburg virus pseudotyped entry inhibition, cell reporter; Potency, µM (highest dose often 37.8 µM), for inactives: at the highest dose activity change, negative = inhibition, most hits filed as inhibitors; 300,000 tested, 1.8% active; AID 540276, 2011; calls by dose curve; tested in HEK293 cells; also: potency is read from the fitted curve at half-maximal effect
Giardia FBPA inh: qHTS Assay for Inhibitors of Fructose-1,6-bisphosphate Aldolase from Giardia Lamblia. A8B2U2. 290,000 tested, 0.71% active. Potency, µM (top dose mostly 59.6 µM), inactives show at the top dose activity, negative = inhibition, most hits filed as inhibitors. AID 2451, 2010. purified Giardia FBPA; also: potency is read from the fitted curve at half-maximal effect; nearly all actives have a fitted effect of over 55% in size
Target sequence (A8B2U2 whole entry, looked up): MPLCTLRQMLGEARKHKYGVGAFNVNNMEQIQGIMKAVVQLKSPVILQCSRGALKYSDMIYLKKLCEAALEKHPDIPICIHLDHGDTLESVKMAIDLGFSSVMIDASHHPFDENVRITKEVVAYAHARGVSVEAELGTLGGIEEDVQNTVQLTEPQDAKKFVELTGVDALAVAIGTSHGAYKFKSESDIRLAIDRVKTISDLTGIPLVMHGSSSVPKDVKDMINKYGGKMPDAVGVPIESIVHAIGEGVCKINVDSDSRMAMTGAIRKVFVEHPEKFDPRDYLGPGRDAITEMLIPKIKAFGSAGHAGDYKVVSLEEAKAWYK
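Giardia FBPA (40 nM reagent) was preincubated 10 min at RT with compound (up to 57.5 uM final), then substrate plus GAPDH/TPI/NAD/arsenate coupling system with diaphorase/resazurin was added; resorufin fluorescence (525/598 nm) was read after 20 min.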
FMDV antiviral: High Throughput Screening for Foot and Mouth Disease Virus Antivirals. FMDV antiviral cell-based qHTS. Potency, µM (highest dose often 57.9 µM), inactives show at the top dose activity change, negative = inhibition, hits mostly inhibitors. 410,000 tested, 1.2% active; calls by dose curve; tested in HEK293T cells; also: read-out not given here; potency is read from the fitted curve at half-maximal effect; nearly all actives have a fitted effect of over 45% in size
HCV inh: qHTS Assay for Inhibitors of Hepatitis C Virus (HCV); Huh7.5.1 HCVcc-Cre infection, luciferase reporter, 44 h; Potency, µM (top dose mostly 41.8 µM), inactives show at the highest dose activity change, negative = inhibition, most hits filed as inhibitors; 340,000 tested, 3.4% active; AID 651820, 2012; also: potency is read from the fitted curve at half-maximal effect
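After 44 h co-culture of compound, cells and HCVcc-Cre (~0.5 moi), substrate is added for 15 min at room temperature and luciferase measured over 15 sec. Cells were seeded at 1,000/well and pre-cultured 4 h.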
LASV entry inh: qHTS for Inhibitors of binding or entry into cells for Lassa Virus | Lassa virus pseudotype entry inhibition, cell reporter | Potency, µM (highest dose often 37.9 µM), inactives show at the highest dose activity change, negative = inhibition, actives largely listed as inhibitors | 300,000 tested, 1.2% active | AID 540256, 2011; calls by dose curve; tested in HEK293 cells; also: potency is read from the fitted curve at half-maximal effect; nearly all actives have a fitted effect of over 50% in size
HCMV inh: qHTS Assay for inhibitors of the human cytomegalovirus (HCMV); HFF cells, HCMV-luciferase reporter, 72 h; active compounds read low; activity change, negative = inhibition, % at 57.5 µM; 410,000 tested, 4.5% active; AID 1259415, 2018; in the data active = activity change below about -60%; inconclusive = no clear call, values can overlap the other calls; inactive = above about -39%
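Luciferase read-out from HCMV-luciferase-infected HFFs (MOI 1 PFU/cell) 72 h post infection at 37C; compounds added after 16 h cell attachment; activity normalized between buffer-only basal and Salinomycin (10uM) inhibitor controls.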
* hit, by the source's call; [ ] = remark or other dose. A selection: hits, their analogues and other compounds. The true share with any hit is near 8.3%. Unless noted, calls follow the shape of the dose curve; as a rule, active = well fitted curve in the direction sought with a large enough effect; inconclusive = small, poorly fitted or top-dose-only effect, or another doubt; inactive = no such curve, though single readings can be large; an effect the other way counts as inactive or inconclusive. % is scaled to controls: 0 for no effect and ±100 for the full control effect.

What do the screens show for `C[C@H]1[C@H](c2ccccc2)Oc2cccc(NCCc3ccccc3)c2S(=O)(=O)N1Cc1ccc(F)cc1`?
HCMV inh: 0

How did CCOc1ccc(-c2cc(N)n(S(=O)(=O)c3ccc(OC)c(OC)c3)n2)cc1 do in these assays?
Marburg entry inh: 1%; Giardia FBPA inh: -4%; FMDV antiviral: -18%; HCV inh: 22µM*; HCMV inh: -60*

How did CC(=O)OC[C@H]1O[C@@H](O/N=C(\C)CCN2CCCc3nc(C)c(C)cc32)[C@H](OC(C)=O)[C@@H](OC(C)=O)[C@H]1OC(C)=O do in these assays?
Giardia FBPA inh: 0%[12.9 µM]

What do the screens show for `Cc1nccc(-c2ccc(-n3cnc4ccccc43)cc2)n1`?
Marburg entry inh: 17%; Giardia FBPA inh: 1%; FMDV antiviral: 20%; HCV inh: inconclusive; LASV entry inh: 3%; HCMV inh: inconclusive

How did COC(=O)C1=C(C(=O)OC)C2OC1c1cc3ccccc3cc12 do in these assays?
Marburg entry inh: inconclusive; FMDV antiviral: 28µM*; HCV inh: inconclusive; LASV entry inh: -12%; HCMV inh: -19

What do the screens show for `CN(C)C(=O)Oc1ccc(OCc2nc3ccccc3[nH]2)cc1`?
Marburg entry inh: inconclusive; Giardia FBPA inh: 3%; FMDV antiviral: -46%; HCV inh: -30%; LASV entry inh: 9.2µM*; HCMV inh: 32

Results for COc1ccc(-c2nc3cnc(N(C)C)nc3n(CCc3ccccc3)c2=O)cc1 ?
Giardia FBPA inh: 1%; FMDV antiviral: -5%

How did CCOc1ccc(NC(=O)N2CCOc3ccccc32)cc1 do in these assays?
FMDV antiviral: 28%; LASV entry inh: 10%[46.1 µM]; HCMV inh: 54

How did O=C(O)CCCCCN1C(=O)/C(=C/c2cn(-c3ccccc3)nc2-c2cccs2)SC1=S do in these assays?
Marburg entry inh: -29%[46.1 µM]; FMDV antiviral: -26%; HCV inh: -9%; LASV entry inh: -22%[46.1 µM]; HCMV inh: -19

Results for CC(C)CCn1c(NCCc2ccccc2)nc2c1c(=O)n(C)c(=O)n2C ?
Giardia FBPA inh: -3%; FMDV antiviral: 20µM*; HCV inh: inconclusive; HCMV inh: -24

How did CS(=O)(=O)Cc1cc(Sc2ccccc2)nc(-c2ccncc2)n1 do in these assays?
Marburg entry inh: inconclusive; Giardia FBPA inh: 5%; FMDV antiviral: -14%; HCV inh: 3.2µM*; LASV entry inh: -14%; HCMV inh: 2

Results for CC(=O)c1ccccc1Oc1cc(NN2CCCCC2)c([N+](=O)[O-])cc1[N+](=O)[O-] ?
Giardia FBPA inh: 6%; FMDV antiviral: -22%; HCV inh: inconclusive; HCMV inh: -26

How did COC1CCCC(c2nc(N)nc(SC)c2C#N)C1 (centres undefined) do in these assays?
Marburg entry inh: 4%

Results for N=c1c2c(ncn1Cc1ccco1)Oc1ccc3ccccc3c1C2c1ccccc1 (centres undefined) ?
Marburg entry inh: 9.2µM*; Giardia FBPA inh: 2%; FMDV antiviral: inconclusive; HCV inh: inconclusive; LASV entry inh: inconclusive; HCMV inh: 30

How did COCCNC(=O)COC(=O)C1=Cc2ccccc2OC1 do in these assays?
Marburg entry inh: inconclusive; Giardia FBPA inh: 5%; FMDV antiviral: 11%; HCV inh: 13µM*; LASV entry inh: -6%[46.1 µM]; HCMV inh: -27

Results for Nc1nc(Cl)cc(Sc2ccc3ccccc3c2)n1 ?
Marburg entry inh: -25%; Giardia FBPA inh: 0%; FMDV antiviral: -16%; HCV inh: -20%; LASV entry inh: 10µM*; HCMV inh: 13

How did O=[N+]([O-])c1ccc2c(c1)S(=O)(=O)C=C2 do in these assays?
Marburg entry inh: inconclusive; Giardia FBPA inh: -4%; FMDV antiviral: 32µM*; LASV entry inh: 3.3µM*

Results for Cc1cccc(NC(=O)c2ccccc2-c2ccccc2)c1 ?
Marburg entry inh: -13%[46.1 µM]; Giardia FBPA inh: -1%; FMDV antiviral: -18%; HCV inh: -6%; LASV entry inh: 3%; HCMV inh: -104*

What do the screens show for `COc1ccc(CNC(=O)CSc2nc(-c3ccc(OC)c(OC)c3)cc(C(F)(F)F)n2)cc1`?
Marburg entry inh: inconclusive; FMDV antiviral: -6%; LASV entry inh: -17%[46.1 µM]; HCMV inh: -18

How did CN(C)CCCNC(=S)Nc1ccc(Oc2ccccc2)cc1 do in these assays?
Marburg entry inh: inconclusive; Giardia FBPA inh: 6%; FMDV antiviral: 9%; HCV inh: inconclusive; LASV entry inh: 15%; HCMV inh: inconclusive

What do the screens show for `Cc1cc2nccc(-c3ccc(Cl)cc3Cl)n2n1`?
Giardia FBPA inh: -1%; FMDV antiviral: 31%; HCV inh: inconclusive; HCMV inh: -70*

Results for COc1ccc(C=C2C(=O)NC(=S)NC2=O)cc1 ?
Marburg entry inh: 21%; FMDV antiviral: inconclusive; HCV inh: 26%; LASV entry inh: 16%; HCMV inh: inconclusive

How did CN[C@H](CC(C)C)C(=O)N[C@H]1C(=O)N[C@@H](CC(N)=O)C(=O)N[C@@H]2C(=O)N[C@H]3C(=O)N[C@H](C(=O)N[C@H](C(=O)O)c4cc(O)cc(O)c4-c4cc3ccc4O)[C@H](O)c3ccc(c(Cl)c3)Oc3cc2cc(c3O[C@@H]2O[C@H](CO)[C@@H](O)[C@H](O)[C@@H]2O[C@H]2C[C@](C)(N)[C@H](O)[C@H](C)O2)Oc2ccc(cc2Cl)[C@H]1O do in these assays?
Marburg entry inh: -11%; LASV entry inh: 43%

What do the screens show for `CN(C)c1ccc(/C=N/NC(=O)C[n+]2ccccc2)cc1`?
Marburg entry inh: 0%[46.1 µM]; FMDV antiviral: 2.8µM*; HCV inh: 9%; LASV entry inh: -1%[46.1 µM]; HCMV inh: 13

How did CC1CC1c1ccc(/C=C(\C#N)C(=O)Nc2ccc(Cl)cc2Cl)o1 (centres undefined) do in these assays?
Marburg entry inh: inconclusive; Giardia FBPA inh: -2%; FMDV antiviral: 18%; HCV inh: inconclusive; LASV entry inh: -6%; HCMV inh: -64*

What do the screens show for `CC(=O)c1sc2c(c1C)c(=O)n(-c1ccc(Cl)cc1)c(=O)n2Cc1ccc(Cl)cc1`?
Marburg entry inh: inconclusive; FMDV antiviral: -28%; LASV entry inh: inconclusive; HCMV inh: 17

What do the screens show for `COc1cc(NC(=O)NCc2ccco2)ccc1-c1ccc(NC(=O)NCc2ccco2)cc1OC`?
Marburg entry inh: inconclusive; FMDV antiviral: -27%; HCV inh: 11µM*; LASV entry inh: inconclusive; HCMV inh: -67*

How did Cc1cccc(OCCSc2nc3ccc(NC(=O)COc4ccccc4)cc3s2)c1 do in these assays?
Marburg entry inh: -2%[46.1 µM]; FMDV antiviral: 0%; LASV entry inh: 2%[46.1 µM]; HCMV inh: -18
